Data on 21 compounds can be found in PubChem BioAssay (NCATS).

Unmarked numbers belong to inactive results. Results filed as inconclusive are left out. Activity calls are given as the source filed them. The call rests on the fitted dose curve; in most records, active means well fitted curve in the direction sought with a large enough effect; inconclusive means small, poorly fitted or top-dose-only effect, or another doubt; inactive means no such curve, though single readings can be large; an effect the other way counts as inactive or inconclusive.

The nature of assay [1]: qHTS to identify inhibitors of the type 1 interferon - major histocompatibility complex class I in skeletal muscle: primary screen against the NCATS LOPAC collection (AID 1347405).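 Further: lytic HiBiT luminescence reporting HLA-B protein level; on the % scale 0 is the no-effect control and ±100 the full control effect.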 The method, boiled down: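 Luminescence from HiBiT fused to endogenous HLA-B in CRISPR-engineered human myoblasts served as the read-out. Cells received 4.0 ng/ml IFN-beta plus compound (seven concentrations, 1:4.3 steps, highest 46 uM final) for 24 hrs before lytic detection.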
A general note: qHTS replaces the single test concentration by a dilution series.

A short description of assay [2]: qHTS to identify inhibitors of the type 1 interferon - major histocompatibility complex class I in skeletal muscle: primary screen against the NCATS Pharmaceutical Collection (AID 1347407). Further: on the % scale 0 is the no-effect control and ±100 the full control effect. The method, boiled down: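 Luminescence from HiBiT-tagged endogenous HLA-B*08:01 served as the read-out of IFN-beta-induced MHC class I in CRISPR-engineered C25cl48 myoblasts. Cells received 4 ng/ml IFN-beta plus compound (high final 46 uM, […]) for 24 h.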

Assay [3] in a line: qHTS for inhibitors of adenylyl cyclases using a fission yeast platform: a pilot screen against the NCATS LOPAC library (AID 1347410).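 Further: plate controls were DMSO vehicle for no effect and DPI positive control for full effect.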 The method, boiled down: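 Fission yeast qHTS: CHP2027 cells (AC9-GNAS-PDE4D2, fbp1-GFP), 5x10^6 cells/mL working density, EMM + His/Lys/Ura; LOPAC at up to 57 µM final; 18 h dark, 30C; GFP by laser cytometry. DPI positive control, DMSO vehicle.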

In assay [4] the target is Protein phosphatase 1D (Homo sapiens) (UniProt O15297). Briefly: RapidFire Mass Spectrometry qHTS Assay for Modulators of WT P53-Induced Phosphatase 1 (WIP1) (AID 1347424).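 Further: amount of dephosphorylated VEPPL-S-QETFS peptide product formed by WIP1; series mostly up to about 63 µM; plate controls were DMSO wells for no effect and GSK830371 inhibitor control at 10 µM for full effect.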 The method, boiled down: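 10 nM WIP1 preincubated with compounds 1 hr at room temperature in pH 7.5 Tris buffer with 30 mM MgCl2, 1 mM TCEP; 2 uM VEPPL-pS-QETFS phosphopeptide for 5 min, formic acid quench; dephosphorylated product quantified by RapidFire MS against labelled standard.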
Chain of Protein phosphatase 1D (Homo sapiens) (O15297 whole entry, looked up): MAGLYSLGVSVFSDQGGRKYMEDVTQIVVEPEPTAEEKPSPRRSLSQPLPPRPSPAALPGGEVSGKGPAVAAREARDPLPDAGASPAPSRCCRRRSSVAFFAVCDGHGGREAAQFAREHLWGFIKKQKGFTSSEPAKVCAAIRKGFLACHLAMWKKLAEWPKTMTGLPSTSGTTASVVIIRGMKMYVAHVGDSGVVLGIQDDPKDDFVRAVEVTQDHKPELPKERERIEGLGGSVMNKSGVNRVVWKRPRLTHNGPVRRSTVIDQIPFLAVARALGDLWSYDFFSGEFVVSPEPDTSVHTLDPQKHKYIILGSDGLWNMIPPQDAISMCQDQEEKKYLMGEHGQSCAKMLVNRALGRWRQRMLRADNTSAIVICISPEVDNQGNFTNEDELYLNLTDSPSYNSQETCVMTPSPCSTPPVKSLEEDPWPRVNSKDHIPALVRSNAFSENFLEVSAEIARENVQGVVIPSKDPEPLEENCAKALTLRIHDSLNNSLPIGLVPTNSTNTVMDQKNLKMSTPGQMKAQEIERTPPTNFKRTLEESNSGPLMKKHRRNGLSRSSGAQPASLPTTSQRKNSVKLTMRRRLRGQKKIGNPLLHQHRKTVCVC

The nature of assay [5]: Validation qHTS assay for inhibitors of Activation Induced Cytidine Deaminase (AID): UDG Counterscreen signal (AID 1347427). Further: 0% is about no effect. The method, boiled down:
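Counterscreen read of UDG activity (2 U/mL, 4/3x) in the FRET deamination format with AID (1 uM, 4/3x), DJC20/DJC23 substrates (250 nM, 4x), 4 h at room temperature. NaOH stop, fluorescence at 560 ex/665 em.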

Assay [6] addresses Single-stranded DNA cytosine deaminase (Homo sapiens) (UniProt Q9GZX7). Briefly: Validation qHTS assay for inhibitors of Activation Induced Cytidine Deaminase (AID): AID signal (AID 1347429). Further: potency means the concentration at half of the fitted maximal effect. On activity change, negative = inhibition: on the % scale 0 is the no-effect control and ±100 the full control effect. The method, boiled down: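 Fluorescence at 540 nm excitation and 590 nm emission reports ssDNA cytosine deamination by AID, with UDG in the same well. Compound-treated reactions ran 4 hr at room temperature with DJC20/DJC23 substrate, followed by 30 min NaOH treatment.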

Assay [7] in a line: Primary qHTS for inhibitors of La Crosse Virus (LACV) - induced cell death in SH-SY5Y cells (AID 1508616).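 Further: top concentration of the series differs between compounds; 0% = infected DMSO wells and 100% = uninfected DMSO wells; higher means more rescue of cells from virus-induced death.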 The method, boiled down: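 Protection against LACV-induced cell death is scored in SH-SY5Y cells exposed to compounds and virus (0.01 MOI) for 6 days. Data normalized to virus-infected DMSO wells and virus-free DMSO wells.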
Assay [8] addresses Protein phosphatase 1D (Homo sapiens) (UniProt O15297). The assay is described as follows: Rhodamine-PBP qHTS Assay for Modulators of WT P53-Induced Phosphatase 1 (WIP1) (AID 1347425). Further: % of control where 0% means no effect. The method, boiled down: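 WIP1 (5 nM final) was preincubated with compound for 1 hour at room temperature. It then dephosphorylated 10 uM VEPPL-pS-QETFS peptide in Tris-HCl pH 7.5 with 30 mM MgCl2. Released Pi was detected by 10 uM Rh-PBP fluorescence (ex 525/em 598 nm) read at 1-min intervals for 11 min, as delta f1 - f0.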

A short description of assay [9]: qHTS to identify inhibitors of the type 1 interferon - major histocompatibility complex class I in skeletal muscle: primary screen against the NCATS Mechanism Interrogation Plate v5.0 (MIPE) Libary (AID 1347411). Further: nearly all actives have a fitted effect of over 65% in size. Further: potency means the concentration at half of the fitted maximal effect.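 On activity change, negative = inhibition: plate controls were vehicle for no effect and reference inhibitor for full effect.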 The method, boiled down:
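Luminescence from HiBiT-tagged endogenous HLA-B*08:01 served as the MHC class I read-out. CRISPR-engineered C25cl48 human myoblasts received 4.0 ng/ml IFN-beta plus compound for 24 hrs, with an 11-point, 1:3 series topping at 46 uM final.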

Assay [10] has as its target Calcium and integrin-binding protein 1 (Homo sapiens) (UniProt Q99828). The assay is described as follows: Confirmatory qHTS for Identification of Calcium Integrin Binding Protein 1 (CIB1) Competitor (AID 1508617). Further: potency means the concentration at half of the fitted maximal effect; nearly all actives have a fitted effect of over 65% in size. The method, boiled down:
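FP competition: CIB1-GST (1 uM final) in 5 mM HEPES pH 7.4, 125 mM NaCl, 5 mM CaCl2, 0.01% Tween20 preincubated 15 min RT with compounds (up to 114 uM), then FITC-alphaIIb peptide (100 nM), 15 min RT; Ex 480/Em 540.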

Chain of Single-stranded DNA cytosine deaminase (Homo sapiens) (Q9GZX7 whole entry, looked up): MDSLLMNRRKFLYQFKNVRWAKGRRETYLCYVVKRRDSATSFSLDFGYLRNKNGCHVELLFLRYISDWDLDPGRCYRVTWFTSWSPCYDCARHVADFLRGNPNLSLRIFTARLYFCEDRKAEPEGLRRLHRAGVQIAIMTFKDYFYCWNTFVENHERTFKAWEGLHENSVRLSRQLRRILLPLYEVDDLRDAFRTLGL
Chain of Calcium and integrin-binding protein 1 (Homo sapiens) (Q99828 whole entry, looked up): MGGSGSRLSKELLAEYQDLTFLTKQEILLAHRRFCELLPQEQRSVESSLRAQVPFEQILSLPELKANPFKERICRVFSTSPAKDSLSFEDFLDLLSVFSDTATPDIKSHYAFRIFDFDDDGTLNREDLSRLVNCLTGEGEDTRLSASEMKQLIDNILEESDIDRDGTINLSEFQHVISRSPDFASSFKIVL

As to `O=C(O)COCCN1CCN(C(c2ccccc2)c2ccc(Cl)cc2)CC1` (configuration not stated), the Potency entry in [1], in assay [4] and in assay [6] was “inactive” throughout. Besides, the outcome in assay [2], in [3], in [5] and in assay [7] was inactive.

For `Nc1nc2c(ncn2COCCO)c(=O)[nH]1`, the call in assay [3], in [8] and in assay [7] was inactive. For the same compound, the Potency result in [4] was “inactive”.

`Cc1ccc(-n2nc(C(C)(C)C)cc2NC(=O)Nc2ccc(OCCN3CCOCC3)c3ccccc23)cc1`: the outcome in assay [2], in [8] and in [7] was inactive. In addition, the Potency entry in assay [9] was “inactive”.

As for `O=C(Nc1nc2ccccc2n1CCN1CCOCC1)c1cccc([N+](=O)[O-])c1`, the compound was called inactive in [3], in assay [5] and in assay [7]. Further, the Potency entry in assay [9] and in [6] was “inactive” each time.

For `CNC(=O)c1ccccc1Sc1ccc2c(/C=C/c3ccccn3)n[nH]c2c1`, the call in assay [2] and in assay [8] was inactive. Besides, in assay [4], the Potency result was “inactive”.

On to `Clc1cccc(Cl)c1NC1=NCCN1`, for which the Potency entry in [1], in [4] and in assay [6] was “inactive” throughout. Moreover, the outcome in assay [2], in assay [3], in [5] and in assay [7] was inactive.

Turning to `CCC(C)N(C)C(=O)c1cc2ccccc2c(-c2ccccc2Cl)n1` (configuration not stated), the Potency entry in [1], in assay [9] and in [6] was “inactive” throughout. In addition, the call in assay [3], in assay [5] and in [7] was inactive.

Take `CCC(C)(C)C(=O)O[C@H]1C[C@@H](C)C=C2C=C[C@H](C)[C@H](CC[C@@H]3C[C@@H](O)CC(=O)O3)[C@H]21`: in assay [2], the compound was classed as inactive. Also, the Potency entry in assay [9] and in [4] was “inactive” throughout.

For the compound `CC1(C)CNc2cc(NC(=O)c3cccnc3NCc3ccncc3)ccc21`, in assay [9], the Potency entry was “inactive”.

Turning to `CCN(CC)CCCC(C)Nc1ccnc2cc(Cl)ccc12` (configuration not stated), the Potency result in [1], in [4] and in assay [6] was “inactive” each time. Further, the result in [2], in [5] and in assay [7] was inactive. Further, in [9], the activity change, negative = inhibition is 34% [at 8.44 µM].

As for `CC(C)c1onc(-c2c(Cl)cccc2Cl)c1COc1ccc(/C=C/c2cccc(C(=O)O)c2)c(Cl)c1`, in [9], the Potency entry was “inactive”.

With `OC(CN1CCC(Cc2ccc(F)cc2)CC1)c1ccc(Cl)cc1` (configuration not stated), the compound was classed as inactive in assay [2], in assay [3], in assay [5] and in assay [7]. In addition, the Potency result in assay [4] and in [6] was “inactive” throughout.

Regarding `CCc1cncnc1N1CCN(Cc2nc3ccc(C(F)(F)F)cc3[nH]2)CC1`, the Potency entry in assay [1] and in assay [9] was “inactive” in each case. For the same compound, the outcome in assay [3] was inactive.

`COc1ccc2nc(S(=O)Cc3ncc(C)c(OC)c3C)[nH]c2c1` (configuration not stated): the result in assay [2], in [8] and in assay [7] was inactive. For the same compound, the Potency entry in [9] and in [4] was “inactive” each time. The Potency in assay [10] was 39.8 µM (active).

Take `CCc1ccc(CCOc2ccc(CC3SC(=O)NC3=O)cc2)nc1` (configuration not stated): the call in assay [2] and in assay [7] was inactive. Moreover, the Potency entry in assay [9] and in assay [4] was “inactive” throughout.

Regarding `CCOC(=O)N1CCC(=C2c3ccc(Cl)cc3CCc3cccnc32)CC1`, the Potency entry in assay [1], in assay [4] and in [6] was “inactive” in each case. The compound was classed as inactive in assay [3], in assay [5] and in assay [7].

As for `CC(C)(Sc1ccc(CCN(CCCCC2CCCCC2)C(=O)NC2CCCCC2)cc1)C(=O)O`, the Potency entry in assay [1] and in [9] was “inactive” throughout. Moreover, the compound was classed as inactive in assay [3], in [5] and in [7]. Besides, the Potency in assay [6] was 79.4 µM (active).

For `Cc1oncc1C(=O)Nc1ccc(C(F)(F)F)cc1`, the call in assay [3], in assay [5] and in assay [7] was inactive. The Potency in [9] is 18.6 µM (active). Moreover, the Potency result in assay [4] and in assay [6] was “inactive” throughout.

As to `CCCc1nc2c(C)cc(-c3nc4ccccc4n3C)cc2n1Cc1ccc(-c2ccccc2C(=O)O)cc1`, the result in assay [2] and in [7] was inactive. The Potency result in [9] is “inactive”.

Turning to `CN1CCN(CCCN2c3ccccc3Sc3ccc(C(F)(F)F)cc32)CC1`, the Potency result in assay [1], in assay [9], in assay [4] and in [6] was “inactive” each time. The call in assay [3], in assay [5] and in assay [7] was inactive.

For the compound `C1COC(NC(C2CC2)C2CC2)=N1`, the Potency result in assay [1], in [9], in assay [4] and in assay [6] was “inactive” in each case. In addition, the outcome in [3], in [5] and in assay [7] was inactive.
